In all, about 310,000 compounds went through this assay and about 14,000 (4.5%) showed an effect of 50% or more. The effect is printed as a negative number. Many of the other results were omitted from the sample, so strong results are more common in it than they were.
molecular target: human ether-à-go-go-related gene (hERG) potassium channel (human, UniProt Q12809); experiment: primary screen, population patch clamp on CHO cells stably expressing hERG; higher = less effect of the substance
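Also: peak tail current of the secondary pulse compared with the same well before compound.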

human ether-à-go-go-related gene (hERG) potassium channel, sequence (Q12809 whole entry, looked up): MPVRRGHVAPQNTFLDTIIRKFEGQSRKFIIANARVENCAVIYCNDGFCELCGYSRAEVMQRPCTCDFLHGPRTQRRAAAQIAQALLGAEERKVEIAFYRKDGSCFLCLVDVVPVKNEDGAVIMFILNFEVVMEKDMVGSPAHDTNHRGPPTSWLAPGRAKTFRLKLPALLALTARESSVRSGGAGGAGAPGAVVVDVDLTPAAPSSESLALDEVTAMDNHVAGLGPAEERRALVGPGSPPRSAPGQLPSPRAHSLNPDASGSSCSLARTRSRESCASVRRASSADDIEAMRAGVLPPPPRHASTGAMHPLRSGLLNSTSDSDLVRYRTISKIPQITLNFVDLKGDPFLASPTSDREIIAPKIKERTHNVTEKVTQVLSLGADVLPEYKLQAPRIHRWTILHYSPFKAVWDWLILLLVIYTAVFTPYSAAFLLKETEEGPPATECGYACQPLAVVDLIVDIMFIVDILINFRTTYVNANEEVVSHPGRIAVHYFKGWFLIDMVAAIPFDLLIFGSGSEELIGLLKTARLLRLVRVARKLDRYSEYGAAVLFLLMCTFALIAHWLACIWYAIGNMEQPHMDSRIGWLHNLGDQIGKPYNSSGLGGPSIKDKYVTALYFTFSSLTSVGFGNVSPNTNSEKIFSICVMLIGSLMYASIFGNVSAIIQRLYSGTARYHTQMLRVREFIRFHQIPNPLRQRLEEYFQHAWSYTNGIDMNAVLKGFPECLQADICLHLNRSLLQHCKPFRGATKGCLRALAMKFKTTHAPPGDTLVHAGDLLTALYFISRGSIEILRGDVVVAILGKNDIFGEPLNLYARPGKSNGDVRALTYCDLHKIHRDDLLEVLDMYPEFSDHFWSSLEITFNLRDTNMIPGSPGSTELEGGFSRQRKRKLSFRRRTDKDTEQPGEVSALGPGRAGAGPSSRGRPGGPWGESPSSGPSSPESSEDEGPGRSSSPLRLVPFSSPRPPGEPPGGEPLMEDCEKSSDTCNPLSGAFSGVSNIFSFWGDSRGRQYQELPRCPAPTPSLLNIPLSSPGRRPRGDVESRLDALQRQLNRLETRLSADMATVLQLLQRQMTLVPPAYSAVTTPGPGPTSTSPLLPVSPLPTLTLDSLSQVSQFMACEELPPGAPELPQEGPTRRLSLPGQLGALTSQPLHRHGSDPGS

| Structure (SMILES) | hERG current change (%, negative = inhibition) at 10uM [%] |
| --- | --- |
| Nc1ccc(CCN2CCN(c3cccc(C(F)(F)F)c3)CC2)cc1 | -67.2 |
| CC(C)NC(=O)COC(=O)CNC(=O)c1cc(Cl)cc([N+](=O)[O-])c1 | -0.0659 |
| O=C1NC(=NCc2ccccc2)S/C1=C\c1ccccc1 | 23.8 |
| O=C(Cn1nnc(-c2ccccc2Cl)n1)N/N=C/c1ccc(-c2cccc(Cl)c2)o1 | 2.26 |
| C[C@H]1CN=C(N(C)C)N1CCc1ccc(F)cc1 | -12.4 |
| O=C(CN1CCN(C(=O)C2CCCO2)CC1)Nc1ccc(Br)cc1 (stereo not drawn) | -70 |
| COc1ccccc1CCNC(=O)c1ccc(OC)c(OC2CCN(C(C)C)CC2)c1 | -46.3 |
| CC(C)CNS(=O)(=O)c1ccc(CCC(=O)N2CCN(Cc3ccccc3)CC2)cc1 | -35.2 |
| Cc1ccc(NC(=O)Cn2nnc(-c3ccccc3NC(=O)c3cccs3)n2)cc1 | 21.7 |
| COc1ccc2nc(SC)c(C#N)cc2c1 | 15.1 |
| CC(C)(C)c1ccc(S(=O)(=O)n2c(CN3CCOCC3)nc3ccccc32)cc1 | 3.73 |
| CNC(=O)C1CCN(S(=O)(=O)c2c(C)noc2/C=C/c2ccccc2F)CC1 | 11.4 |
| Cc1ccc(Nc2nc(N)nc(CN3CCN(c4ccccc4F)CC3)n2)cc1 | -67.4 |
| CN(C)CCCN(C(=O)CCc1ccccc1)c1nc2ccc(F)cc2s1.Cl | -70.1 |
| CCCCCCNCc1ccc(Br)cc1.Cl | -61.7 |
| CCCCN1C2=NC(c3ccccc3)CN2c2ccccc21.Cl (stereo not drawn) | -69 |
| O=c1c2ccccc2ncn1-c1ccc(Br)cc1[N+](=O)[O-] | -61.4 |
| COc1ccc(-n2c(CNc3ccc(C)cc3)nnc2SCC(=O)Nc2nc(-c3ccccc3)cs2)cc1 | -23.1 |
| CN1CCN(c2ccc(NC(=O)CN3CCOCC3)cc2F)CC1 | 24.5 |
| CC1(C)Cc2c(cnn2-c2cccc(F)c2)C(NC(=O)c2cc[n+]([O-])cc2)C1 (stereo not drawn) | -37.3 |
| COC(=O)c1ccc(Nc2cc(C)nc3ccccc23)cc1.Cl | -37.3 |
| CN1CCN(C2=Nc3ccccc3Oc3ccc(Cl)cc32)CC1.O=C(O)CCC(=O)O | -6.25 |
| Fc1ccc2c(-c3cccc(C(F)(F)F)c3)c(-c3ccccc3)ncc2c1 | 14.1 |

| Structure (SMILES) | hERG current change (%, negative = inhibition) at 10uM [%] |
| --- | --- |
| COc1ccccc1OCc1ccc(C(=O)c2ccccc2)cc1 | 17.1 |
| Cc1ccc(-n2nc(C(=O)O)cc2-c2ccc(Cl)cc2)cc1 | 24.9 |
| Cc1ccccc1NC(=O)C1CCN(C2=NS(=O)(=O)c3ccccc32)CC1 | -15.2 |
| O=c1[nH]n2c(=O)c3c([nH]c2c1N=Nc1cccc(Cl)c1)CCCC3 | 3.75 |
| COC(=O)CNC(=O)C12CC3CC(C1)CC(c1ccc(C)cc1)(C3)C2 | 12.9 |
| O=C(NCCN1CCCC1=O)C1CCC(=O)N(CCc2cccc(F)c2)C1 (stereo not drawn) | 9.49 |
| CC(C)c1cccc(C(C)C)c1NC(=O)CN1C(=O)NC2(CCCC2)C1=O | 14.8 |
| CN(C)CCCNc1c2c(nc3cc(-c4cccc(F)c4)nn13)CCC2 | -69.1 |
| CCOC(=O)Cn1nnnc1CN(CCc1ccccc1)Cc1cc2cc(CC)ccc2[nH]c1=O | -4.43 |
| CC(NC1CCN(Cc2ccccc2)CC1)c1ccc(F)cc1 (stereo not drawn) | 3.46 |
| C/C=C/c1ccc(OCC(=O)Nc2ccncc2)c(OC)c1 | -14.9 |
| Cc1nc2ccccc2c(=O)n1-c1ccc(Cl)cc1[N+](=O)[O-] | 10.1 |
| Brc1ccc2ncnc(NCc3ccccc3)c2c1 | -10.3 |
| Cc1cccc(-n2c(SCC(N)=O)nnc2-c2ccccn2)c1C | 1.28 |
| CN(C)CCNc1nc(-c2ccccc2)nnc1C(F)(F)F | -3.83 |
| C#CCN(C(=O)c1ccc(OC2CCN(Cc3ccccn3)CC2)cc1)C1CCCCC1 | -39.6 |
| C=CCN(c1ccccc1C(=O)O)S(=O)(=O)c1ccc(NC(=O)OC)cc1 | 4.39 |
| CCN1C(=O)CC(N2CCN(c3ccc(Cl)cc3)CC2)C1=O (stereo not drawn) | -14 |
| O=C(/C=C/c1ccc([N+](=O)[O-])cc1)N1CCN(S(=O)(=O)c2cccs2)CC1 | -18.7 |
| O=C(C1CCN(c2ncnc3c2nc2n3CCCCC2)CC1)N1CCCCC1 | 16 |
| CCOc1cccc2sc(N(CCCN(C)C)C(=O)c3ccc(S(=O)(=O)N(C)c4ccccc4)cc3)nc12.Cl | -83.7 |
| O=[N+]([O-])c1cc(C(F)(F)F)cc([N+](=O)[O-])c1NCCN1CCNCC1 | 4.88 |

Source: article PMC4336329 (PLoS ONE, 2015)
